Compound activity (PubChem)
Sampled rows, rich in hits. Any-hit rate of the full collection: about 4.3%.
D3 ag – agonists of human D3 dopamine receptor; D3R DiscoveRx beta-arrestin cells, luminescence, 90 min; P35462; 0.58% of 410,000 active; max activation, %; AID 652048; in the data active means max activation above about 30%; further: 0% is about no effect
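Cells at 1500/well, incubated overnight, then treated with pinned compounds (dopamine as control) for 90 min at 37 degrees C. DiscoveRx reagent added for 30 - 60 minutes at room temperature; luminescence read.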
GLP-1R inv ag – acts as inverse agonist at human GLP-1 receptor. HEK293 GLP-1R CRE-luciferase, luminescence, 24 h; GLP-1R form is constitutively active. AID 624417. Potency, µM (titrated, usually from 38.3 µM), inactives show top-dose activity change, negative = inhibition, usual class: inhibitors. P43220. 1.6% of 410,000 active; further: potency means the concentration at half of the fitted maximal effect; on the % scale 0 is the no-effect control and ±100 the full control effect; nearly all actives have a fitted effect of over 55% in size
Target sequence (P43220 whole entry, looked up): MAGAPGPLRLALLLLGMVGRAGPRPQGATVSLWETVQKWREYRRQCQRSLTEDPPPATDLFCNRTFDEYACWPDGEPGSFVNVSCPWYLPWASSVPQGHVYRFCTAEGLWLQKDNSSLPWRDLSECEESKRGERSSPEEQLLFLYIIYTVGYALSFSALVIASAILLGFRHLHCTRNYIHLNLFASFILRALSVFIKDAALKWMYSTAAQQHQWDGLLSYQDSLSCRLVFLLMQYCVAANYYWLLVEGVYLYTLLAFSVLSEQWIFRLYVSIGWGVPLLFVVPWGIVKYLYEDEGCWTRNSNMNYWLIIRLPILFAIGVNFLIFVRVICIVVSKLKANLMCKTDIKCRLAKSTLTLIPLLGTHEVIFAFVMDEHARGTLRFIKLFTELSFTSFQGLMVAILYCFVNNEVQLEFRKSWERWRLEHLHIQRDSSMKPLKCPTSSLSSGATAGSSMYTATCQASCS
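HEK293 cells stably co-expressing a cAMP-responsive luciferase reporter and constitutively active GLP-1R were seeded, incubated 12 h, then exposed to compounds for 24 h at 37 C. Luminescence was read 12 min after detection reagent; inverse agonists lower signal.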
GLP1R ag – GLP-1 receptor (human) agonism. P43220. HEK293 GLP-1R CRE-luciferase, luminescence, 4-6 h; cells express a hypersensitive GLP-1R form. Potency, µM (doses to about 45.6 µM), for the others: at the top dose activation, actives largely listed as activators. 0.007% of 380,000 active. AID 624172; further: potency means the concentration at half of the fitted maximal effect; % of control where 0% means no effect
DRD3 antagonist – antagonists of human D3 dopamine receptor | P35462 | D3R cells, DiscoveRx beta-arrestin luminescence, antagonist mode; active compounds read low | max response, negative = inhibition, % | 2.5% of 360,000 active | AID 652054; in the data active means max response below about -50%; inconclusive means no clear call, values can overlap the other calls; further: on the % scale 0 is the no-effect control and ±100 the full control effect
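Cells expressing the human receptor were seeded at 1500 cells/well, incubated overnight at 37 degrees C in 5% CO2, then exposed to library compounds with dopamine controls for 90 minutes at 37 degrees C before luminescent detection.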
Starred values were filed as active, the others as inactive; ? = inconclusive; · = no result shown; [ ] = another dose, or the depositor's remark. Unless noted, the call rests on the fitted dose curve; in most records, active means well fitted curve in the direction sought with a large enough effect; inconclusive means small, poorly fitted or top-dose-only effect, or another doubt; inactive means no such curve, though single readings can be large; an effect the other way counts as inactive or inconclusive.

SMILES	D3 ag	GLP-1R inv ag	GLP1R ag	DRD3 antagonist
Cc1ccc(Nc2c(-c3ccncc3)nc3ccc(C)cn23)cc1	15	6%	·	·
C[C@H](CO)N1C[C@H](C)[C@@H](CN(C)CC2CC2)Oc2c(NC(=O)C3CC3)cccc2C1=O	33*	3%	0%	-15
CCOC(=O)c1ccc(-c2ccc(/C=N/NC(=O)CN(c3ccccc3Cl)S(C)(=O)=O)o2)cc1	44*	31%	18%	53
Cc1cccc(C)c1C(=NCCCN(C)C)c1ccccc1	-8	-24%	-2%	-78*
Cn1c(=O)cc(OCC(=O)NCCCN2CCN(c3ccccc3F)CC2)c2ccccc21	21	-12%	0%	?
Cc1cccc(NC(=O)c2sc(-n3nc(C)c(Cc4ccc5c(c4)OCO5)c3C)nc2C)c1C	-5	-22%	·	·
NS(=O)(=O)c1ccc(NC(=S)Nc2ccc(S(=O)(=O)Nc3nccs3)cc2)cc1	-8	16%	-3%	0
COc1cc(NC(=O)Cn2ncc3c([nH]c4ccc(C)cc43)c2=O)cc(OC)c1OC	5	16%	·	·
Cc1cc2oc(=O)cc(CN3CCCC3)c2cc1Cl	-8	13%	-5%	?
C[C@H]1CNC(=O)c2c(C(=O)N3CCN(C(=O)OC(C)(C)C)CC3)ncn21	-13	-9%	-3%	-55*
COc1ccccc1CNCC(=O)NCc1ccc(C)cc1	-20	-12%	-3%	-87*
Cc1ccc(C(c2ccc(C)o2)c2cccc([N+](=O)[O-])c2O)o1	-2	?	-15%	-73*
CCC(C)c1ccc(OCCN2CCCC2)cc1 (configuration not stated)	1	?	0%	-78*
Nc1nc(N)nc(-c2cccc(Cl)c2Cl)n1	4	19%	-2%	-21
CCOC(=O)N1CCN(C2CC(=O)N(c3ccc(Oc4ccccc4)cc3)C2=O)CC1 (configuration not stated)	53*	-4%	4%	15
COc1cc2c(cc1OC)CN(C(=O)c1cc(COc3ccccc3SC)on1)CC2	3	-1%	-5%	7
CSCCC(c1nnnn1-c1c(C)cccc1C)N1CCN(C/C=C/c2ccccc2)CC1 (configuration not stated)	-14	?	6%	-95*
O=C(CN1CCCCCC1)Nc1ccc(Br)cc1	-29	-30%	-5%	-114*
CC(C)c1ccc2oc(-c3cccc(NC(=O)c4ccc5c(c4)OCCO5)c3)nc2c1	6	-11%	·	·
Clc1ccccc1OCCCCN1CCCC1	-29	0%	-7%	-85*
Cc1ccc(C)n1-c1ccc(C(=O)NC2CCN(Cc3ccccc3)CC2)cc1	-49	-3%	-9%	-52*
COc1ccccc1CNCC(=O)Nc1cc(S(=O)(=O)N2CCCCCC2)ccc1Cl	3	?	26%	-60*
O=C(Nc1cc(Cl)cc(Cl)c1)N1CCCN(Cc2ccccc2)CC1	-32	?	-6%	-80*
Cc1cc(C(=O)N2CCc3c([nH]c4ccccc34)C2c2c(F)cccc2Cl)no1 (configuration not stated)	-2	10µM*	-5%	-8
CCOc1ccc(CNc2ccc(N3CCN(Cc4ccccc4)CC3)cc2)cc1	-21	?	-1%	-62*
SMILES	D3 ag	GLP-1R inv ag	GLP1R ag	DRD3 antagonist
COc1ccc(-c2cc3nc(-c4ccccc4)cc(N4CCC(O)CC4)n3n2)cc1	-3	7.9µM*	13%	6
COc1ccccc1Nc1nn2c(=O)c3ccc(C(=O)NC4CCC(C)CC4)cc3nc2s1 (configuration not stated)	-14	12%	-4%	·
CCN(CC)S(=O)(=O)c1ccc(N=Nc2c(C)[nH]n(C(N)=S)c2=O)cc1	9	0%	-4%	-93*
OC(C#Cc1ccccc1)(c1ccccc1)c1ccccc1	0	4.5µM*	15%	-22
Cc1ccc(Nc2nnc(-c3ccc(C)c(S(=O)(=O)N4CCN(C)CC4)c3)c3ccccc23)c(C)c1	7	11%	·	·
Cc1c2cnn(CC(=O)Nc3ccc(F)cc3F)c(=O)c2c(C)n1Cc1cccc(Cl)c1	7	13%	·	·
COc1ccnc(Oc2ccc(F)cc2)c1C(=O)N/C=N/OCc1c(Cl)cccc1Cl	-4	10µM*	7%	-19
CC(C)(C)OC(=O)NCCCC[C@H](NC(=O)c1nc[nH]c1C(=O)N[C@@H](CCCCNC(=O)OC(C)(C)C)C(=O)OC(C)(C)C)C(=O)OC(C)(C)C	7	?	-4%	27
Cc1nc2c3ccccc3nc(NNC(=O)CCC(=O)N3CCN(c4cccc(Cl)c4)CC3)n2n1	-12	-8%	·	·
Cc1csc(=O)n1CC(=O)OCC(=O)c1c(N)n(CC(C)C)c(=O)n(C)c1=O	11	-1%	10%	13
Cn1c(SCc2nc(-c3ccc(Cl)cc3)no2)nnc1-c1cccs1	-13	-4%	-1%	12
Cc1c(N)nc(C(CC(N)=O)NCC(N)C(N)=O)nc1C(=O)NC(C(=O)NC(C)C(O)C(C)C(=O)NC(C(=O)NCCc1nc(-c2nc(C(=O)NCCCN[C@@H](C)c3ccccc3)cs2)cs1)C(C)O)C(O[C@@H]1O[C@@H](CO)[C@@H](O)[C@H](O)[C@@H]1O[C@H]1O[C@H](CO)[C@@H](O)[C@H](OC(N)=O)[C@@H]1O)c1cnc[nH]1 (some centres not stated)	6	·	·	·
CCOC(=O)CCc1c(C)nc(SCCN2CCCC2)c(C#N)c1C	-8	?	4%	-56*
CC(C)(C)OC(=O)N(CCc1ccccc1)Cc1cccc(OCc2cccc(NC(=O)C3CCCC3)c2)c1	24	10µM*	18%	13
COc1ccccc1C(=O)Nc1sc(C(=O)N2CCCC2)c(C)c1C#N	6	2%	6%	-2
COc1ccc(-n2c(C)cc(/C=C3\C(=O)NN(c4ccccc4)C3=O)c2C)cc1	4	6%	1%	-59*
C=C(C)C(C)(C#CCN1CCCC1)OC(C)=O (configuration not stated)	-5	-6%	-11%	-72*
CCOC(=O)c1cc(S(=O)(=O)N2CCN(c3ccc(OC)cc3)CC2)[nH]n1	-11	3%	·	·
CCCCCCCCOC(=O)c1cc([N+](=O)[O-])c(Sc2ncnc3nc[nH]c23)c([N+](=O)[O-])c1	-12	?	-2%	-55*
CC(C)(C)C(=O)OCC(=O)[C@H]1CC[C@H]2[C@@H]3CCC4=CC(=O)CC[C@]4(C)[C@H]3CC[C@]12C	-5	·	·	·
COC(=O)c1cc(Cl)ccc1NC(=O)CSc1ncc(S(=O)(=O)c2ccc(Br)cc2)c(=O)[nH]1	1	-1%	-5%	·
Cc1nn(-c2ccc(N3CCCC3)nn2)c(C)c1CCC(=O)N1CCN(c2ccc(F)cc2)CC1	4	7%	·	·
Cc1nn(-c2ccccc2)c(Cl)c1C(=O)NCC(C)C	-2	-5%	1%	13
COc1ccc(C(=O)Nc2oc(-c3ccccc3)c(-c3ccccc3)c2C#N)cc1	-17	?	-1%	-64*
